# According to paper PMC11006913:
# How the values were obtained:
# Assay in all cases: PBM; 200 nM protein, PBS
# Details in all cases: dsDNA, one strand shown
# HOXC9 [1] = biological target: HOXC9 (Homo sapiens, UniProt P31274 178-260, K195R)
# HOXA2 [2] = biological target: HOXA2 (Homo sapiens, UniProt O43364 129-215, R185T)
# HOXC9 [3] = biological target: HOXC9 (Homo sapiens, UniProt P31274 178-260)
# HOXC9 [4] = biological target: HOXC9 (Homo sapiens, UniProt P31274 178-260, R193K)
# HOXA2 [5] = biological target: HOXA2 (Homo sapiens, UniProt O43364 129-215, R185K)
# Sequence of HOXA2 (Homo sapiens, UniProt O43364 129-215, R185K) (O43364 129-215 R185K): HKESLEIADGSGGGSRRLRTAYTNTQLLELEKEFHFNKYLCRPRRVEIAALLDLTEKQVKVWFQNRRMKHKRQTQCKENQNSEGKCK
# HOXC9 [6] = biological target: HOXC9 (Homo sapiens, UniProt P31274 178-260, R222W)
# Sequence of HOXC9 (Homo sapiens, UniProt P31274 178-260, R222W) (P31274 178-260 R222W): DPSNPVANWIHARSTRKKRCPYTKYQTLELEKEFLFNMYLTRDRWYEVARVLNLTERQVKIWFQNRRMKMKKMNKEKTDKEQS
# HOXA2 [7] = biological target: HOXA2 (Homo sapiens, UniProt O43364 129-215, Y150S)
# Sequence of HOXA2 (Homo sapiens, UniProt O43364 129-215, Y150S) (O43364 129-215 Y150S): as the sequence (O43364 129-215 R185K) above, with Y22S, K57R counted along it
# HOXA2 [8] = biological target: HOXA2 (Homo sapiens, UniProt O43364 129-215)
# Sequence of HOXA2 (Homo sapiens, UniProt O43364 129-215) (O43364 129-215): as the sequence (O43364 129-215 R185K) above, with K57R counted along it
# CRX [9] = biological target: CRX (Homo sapiens, UniProt O43186 26-111, E42D)
# Sequence of CRX (Homo sapiens, UniProt O43186 26-111, E42D) (O43186 26-111 E42D): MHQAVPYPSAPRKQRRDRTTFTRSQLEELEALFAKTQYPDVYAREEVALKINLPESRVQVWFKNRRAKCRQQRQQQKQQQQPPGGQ
# PITX2 = PITX2 (Homo sapiens, UniProt Q99697 72-157)
# CRX [10] = biological target: CRX (Homo sapiens, UniProt O43186 26-111, R41L)
# Sequence of CRX (Homo sapiens, UniProt O43186 26-111, R41L) (O43186 26-111 R41L): as the sequence (O43186 26-111 E42D) above, with R16L, D17E counted along it
# HOXD13 [11] = biological target: HOXD13 (Homo sapiens, UniProt P35453 263-343, T313R)
# Sequence of HOXD13 (Homo sapiens, UniProt P35453 263-343, T313R) (P35453 263-343 T313R): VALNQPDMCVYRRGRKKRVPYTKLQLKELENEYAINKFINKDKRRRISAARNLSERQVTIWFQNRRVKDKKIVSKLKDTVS
# HOXD13 [12] = biological target: HOXD13 (Homo sapiens, UniProt P35453 263-343)
# Sequence of HOXD13 (Homo sapiens, UniProt P35453 263-343) (P35453 263-343): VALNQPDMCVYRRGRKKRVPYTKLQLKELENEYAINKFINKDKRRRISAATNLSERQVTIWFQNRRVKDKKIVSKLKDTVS
# HOXD13 [13] = biological target: HOXD13 (Homo sapiens, UniProt P35453 263-343, T313A)
# Sequence of HOXD13 (Homo sapiens, UniProt P35453 263-343, T313A) (P35453 263-343 T313A): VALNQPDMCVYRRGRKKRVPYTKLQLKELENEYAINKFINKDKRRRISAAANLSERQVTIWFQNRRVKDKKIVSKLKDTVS
# MSX2 [14] = biological target: MSX2 (Homo sapiens, UniProt P35548 130-214, R199I)
# Sequence of MSX2 (Homo sapiens, UniProt P35548 130-214, R199I) (P35548 130-214 R199I): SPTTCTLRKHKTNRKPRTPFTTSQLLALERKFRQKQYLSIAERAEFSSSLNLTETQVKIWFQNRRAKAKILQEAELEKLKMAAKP
# MSX2 [15] = biological target: MSX2 (Homo sapiens, UniProt P35548 130-214)
# Sequence of MSX2 (Homo sapiens, UniProt P35548 130-214) (P35548 130-214): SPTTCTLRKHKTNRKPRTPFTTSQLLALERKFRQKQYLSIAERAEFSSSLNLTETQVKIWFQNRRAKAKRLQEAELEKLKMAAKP
# MSX2 [16] = biological target: MSX2 (Homo sapiens, UniProt P35548 130-214, F161Y)
# Sequence of MSX2 (Homo sapiens, UniProt P35548 130-214, F161Y) (P35548 130-214 F161Y): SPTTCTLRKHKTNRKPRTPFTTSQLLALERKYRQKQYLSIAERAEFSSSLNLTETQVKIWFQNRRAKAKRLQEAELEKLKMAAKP
# HOXB9 = HOXB9 (Homo sapiens, UniProt P17482 171-250, R186Q)
# Sequence of HOXB9 (P17482 171-250 R186Q): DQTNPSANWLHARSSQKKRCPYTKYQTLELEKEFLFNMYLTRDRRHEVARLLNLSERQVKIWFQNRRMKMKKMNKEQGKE
# ALX3 [17] = biological target: ALX3 (Homo sapiens, UniProt O95076 139-225, N203Q)
# Sequence of ALX3 (Homo sapiens, UniProt O95076 139-225, N203Q) (O95076 139-225 N203Q): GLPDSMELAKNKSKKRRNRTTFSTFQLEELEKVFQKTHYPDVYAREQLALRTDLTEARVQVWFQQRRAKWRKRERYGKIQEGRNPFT
# ALX3 [18] = biological target: ALX3 (Homo sapiens, UniProt O95076 139-225)
# Sequence of ALX3 (Homo sapiens, UniProt O95076 139-225) (O95076 139-225): as the sequence (O95076 139-225 N203Q) above, with Q65N counted along it
# VAX1 [19] = biological target: VAX1 (Homo sapiens, UniProt Q5SQQ9 86-172)
# Sequence of VAX1 (Homo sapiens, UniProt Q5SQQ9 86-172) (Q5SQQ9 86-172): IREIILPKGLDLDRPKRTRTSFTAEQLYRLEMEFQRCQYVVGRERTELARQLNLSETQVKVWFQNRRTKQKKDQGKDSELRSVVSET
# ALX3 [20] = biological target: ALX3 (Homo sapiens, UniProt O95076 139-225, L168Q)
# Sequence of ALX3 (Homo sapiens, UniProt O95076 139-225, L168Q) (O95076 139-225 L168Q): as the sequence (O95076 139-225 N203Q) above, with L30Q, Q65N counted along it
# ALX3 [21] = biological target: ALX3 (Homo sapiens, UniProt O95076 139-225, L168V)
# Sequence of ALX3 (Homo sapiens, UniProt O95076 139-225, L168V) (O95076 139-225 L168V): as the sequence (O95076 139-225 N203Q) above, with L30V, Q65N counted along it
# VAX1 [22] = biological target: VAX1 (Homo sapiens, UniProt Q5SQQ9 86-172, T142I)
# Sequence of VAX1 (Homo sapiens, UniProt Q5SQQ9 86-172, T142I) (Q5SQQ9 86-172 T142I): as the sequence (Q5SQQ9 86-172) above, with T57I counted along it
# ALX3 [23] = biological target: ALX3 (Homo sapiens, UniProt O95076 139-225, N203S)
# Sequence of ALX3 (Homo sapiens, UniProt O95076 139-225, N203S) (O95076 139-225 N203S): as the sequence (O95076 139-225 N203Q) above, with Q65S counted along it
# VAX1 [24] = biological target: VAX1 (Homo sapiens, UniProt Q5SQQ9 86-172, K157R)
# Sequence of VAX1 (Homo sapiens, UniProt Q5SQQ9 86-172, K157R) (Q5SQQ9 86-172 K157R): as the sequence (Q5SQQ9 86-172) above, with K72R counted along it
# Sequence of HOXC9 (Homo sapiens, UniProt P31274 178-260, K195R) (P31274 178-260 K195R): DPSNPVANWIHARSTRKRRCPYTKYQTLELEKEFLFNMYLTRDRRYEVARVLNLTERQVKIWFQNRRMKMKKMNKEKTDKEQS
# Sequence of HOXA2 (Homo sapiens, UniProt O43364 129-215, R185T) (O43364 129-215 R185T): as the sequence (O43364 129-215 R185K) above, with K57T counted along it
# Sequence of HOXC9 (Homo sapiens, UniProt P31274 178-260, R193K) (P31274 178-260 R193K): as the sequence (P31274 178-260 R222W) above, with R16K, W45R counted along it
# Sequence of HOXC9 (Homo sapiens, UniProt P31274 178-260) (P31274 178-260): as the sequence (P31274 178-260 R222W) above, with W45R counted along it
sequence,measurement,setting,value
CCTGCCGC,binding signal,HOXC9 [1],"9.4 upbm affinity estimate (log intensity, higher = more binding, comparable within an allelic series)"
same,binding signal,HOXA2 [2],"6.91 upbm affinity estimate (log intensity, higher = more binding, comparable within an allelic series)"
same,binding signal,HOXC9 [3],"9.49 upbm affinity estimate (log intensity, higher = more binding, comparable within an allelic series)"
same,binding signal,HOXC9 [4],"9.31 upbm affinity estimate (log intensity, higher = more binding, comparable within an allelic series)"
same,binding signal,HOXA2 [5],"9.96 upbm affinity estimate (log intensity, higher = more binding, comparable within an allelic series)"
same,binding signal,HOXC9 [6],"9.67 upbm affinity estimate (log intensity, higher = more binding, comparable within an allelic series)"
same,binding signal,HOXA2 [7],"10.4 upbm affinity estimate (log intensity, higher = more binding, comparable within an allelic series)"
same,binding signal,HOXA2 [8],"7.06 upbm affinity estimate (log intensity, higher = more binding, comparable within an allelic series)"
AGATTAAA,binding signal,HOXC9 [1],"11.2 upbm affinity estimate (log intensity, higher = more binding, comparable within an allelic series)"
same,binding signal,CRX [9],"12.7 upbm affinity estimate (log intensity, higher = more binding, comparable within an allelic series)"
same,binding signal,HOXC9 [3],"11.1 upbm affinity estimate (log intensity, higher = more binding, comparable within an allelic series)"
same,binding signal,PITX2,"12.3 upbm affinity estimate (log intensity, higher = more binding, comparable within an allelic series)"
same,binding signal,HOXC9 [4],"11.2 upbm affinity estimate (log intensity, higher = more binding, comparable within an allelic series)"
same,binding signal,CRX [10],"12.5 upbm affinity estimate (log intensity, higher = more binding, comparable within an allelic series)"
TTCATAAA,binding signal,HOXC9 [1],"11.7 upbm affinity estimate (log intensity, higher = more binding, comparable within an allelic series)"
same,binding signal,HOXC9 [3],"11.7 upbm affinity estimate (log intensity, higher = more binding, comparable within an allelic series)"
same,binding signal,HOXC9 [4],"11.7 upbm affinity estimate (log intensity, higher = more binding, comparable within an allelic series)"
CCCTGCGG,binding signal,HOXC9 [1],"9.55 upbm affinity estimate (log intensity, higher = more binding, comparable within an allelic series)"
same,binding signal,HOXA2 [2],"7.02 upbm affinity estimate (log intensity, higher = more binding, comparable within an allelic series)"
same,binding signal,HOXC9 [3],"9.73 upbm affinity estimate (log intensity, higher = more binding, comparable within an allelic series)"
same,binding signal,HOXD13 [11],"9.39 upbm affinity estimate (log intensity, higher = more binding, comparable within an allelic series)"
same,binding signal,HOXC9 [4],"9.6 upbm affinity estimate (log intensity, higher = more binding, comparable within an allelic series)"
same,binding signal,HOXA2 [5],"10.3 upbm affinity estimate (log intensity, higher = more binding, comparable within an allelic series)"
same,binding signal,HOXD13 [12],"9.44 upbm affinity estimate (log intensity, higher = more binding, comparable within an allelic series)"
same,binding signal,HOXD13 [13],"9.6 upbm affinity estimate (log intensity, higher = more binding, comparable within an allelic series)"
same,binding signal,HOXC9 [6],"9.56 upbm affinity estimate (log intensity, higher = more binding, comparable within an allelic series)"
same,binding signal,HOXA2 [7],"10.5 upbm affinity estimate (log intensity, higher = more binding, comparable within an allelic series)"
same,binding signal,HOXA2 [8],"7 upbm affinity estimate (log intensity, higher = more binding, comparable within an allelic series)"
ATTTGTTC,binding signal,HOXC9 [1],"11 upbm affinity estimate (log intensity, higher = more binding, comparable within an allelic series)"
same,binding signal,HOXA2 [2],"9.37 upbm affinity estimate (log intensity, higher = more binding, comparable within an allelic series)"
same,binding signal,HOXC9 [3],"10.9 upbm affinity estimate (log intensity, higher = more binding, comparable within an allelic series)"
same,binding signal,HOXC9 [4],"11 upbm affinity estimate (log intensity, higher = more binding, comparable within an allelic series)"
same,binding signal,HOXA2 [7],"10.8 upbm affinity estimate (log intensity, higher = more binding, comparable within an allelic series)"
same,binding signal,HOXA2 [8],"9.22 upbm affinity estimate (log intensity, higher = more binding, comparable within an allelic series)"
AGTAATAA,binding signal,HOXC9 [1],"12.3 upbm affinity estimate (log intensity, higher = more binding, comparable within an allelic series)"
same,binding signal,HOXC9 [3],"12.3 upbm affinity estimate (log intensity, higher = more binding, comparable within an allelic series)"
same,binding signal,MSX2 [14],"11.4 upbm affinity estimate (log intensity, higher = more binding, comparable within an allelic series)"
same,binding signal,HOXC9 [4],"12.3 upbm affinity estimate (log intensity, higher = more binding, comparable within an allelic series)"
same,binding signal,MSX2 [15],"12.5 upbm affinity estimate (log intensity, higher = more binding, comparable within an allelic series)"
same,binding signal,HOXC9 [6],"10.9 upbm affinity estimate (log intensity, higher = more binding, comparable within an allelic series)"
same,binding signal,MSX2 [16],"12.3 upbm affinity estimate (log intensity, higher = more binding, comparable within an allelic series)"
ATTTAATA,binding signal,HOXC9 [1],"12.4 upbm affinity estimate (log intensity, higher = more binding, comparable within an allelic series)"
same,binding signal,HOXC9 [3],"12.5 upbm affinity estimate (log intensity, higher = more binding, comparable within an allelic series)"
same,binding signal,HOXD13 [11],"10.9 upbm affinity estimate (log intensity, higher = more binding, comparable within an allelic series)"
same,binding signal,HOXC9 [4],"12.4 upbm affinity estimate (log intensity, higher = more binding, comparable within an allelic series)"
same,binding signal,HOXD13 [12],"11.9 upbm affinity estimate (log intensity, higher = more binding, comparable within an allelic series)"
same,binding signal,HOXD13 [13],"11.8 upbm affinity estimate (log intensity, higher = more binding, comparable within an allelic series)"
same,binding signal,HOXB9,"11.4 upbm affinity estimate (log intensity, higher = more binding, comparable within an allelic series)"
same,binding signal,HOXC9 [6],"11.1 upbm affinity estimate (log intensity, higher = more binding, comparable within an allelic series)"
CCTCCCAG,binding signal,HOXC9 [1],"9.59 upbm affinity estimate (log intensity, higher = more binding, comparable within an allelic series)"
same,binding signal,HOXC9 [3],"9.7 upbm affinity estimate (log intensity, higher = more binding, comparable within an allelic series)"
same,binding signal,ALX3 [17],"7.74 upbm affinity estimate (log intensity, higher = more binding, comparable within an allelic series)"
same,binding signal,HOXC9 [4],"9.59 upbm affinity estimate (log intensity, higher = more binding, comparable within an allelic series)"
same,binding signal,ALX3 [18],"7.69 upbm affinity estimate (log intensity, higher = more binding, comparable within an allelic series)"
same,binding signal,VAX1 [19],"7.07 upbm affinity estimate (log intensity, higher = more binding, comparable within an allelic series)"
same,binding signal,ALX3 [20],"7.76 upbm affinity estimate (log intensity, higher = more binding, comparable within an allelic series)"
same,binding signal,HOXC9 [6],"9.67 upbm affinity estimate (log intensity, higher = more binding, comparable within an allelic series)"
same,binding signal,ALX3 [21],"7.74 upbm affinity estimate (log intensity, higher = more binding, comparable within an allelic series)"
same,binding signal,VAX1 [22],"7.13 upbm affinity estimate (log intensity, higher = more binding, comparable within an allelic series)"
same,binding signal,ALX3 [23],"7.72 upbm affinity estimate (log intensity, higher = more binding, comparable within an allelic series)"
same,binding signal,VAX1 [24],"6.95 upbm affinity estimate (log intensity, higher = more binding, comparable within an allelic series)"
GGAGAACC,binding signal,HOXC9 [1],"9.48 upbm affinity estimate (log intensity, higher = more binding, comparable within an allelic series)"
same,binding signal,HOXC9 [3],"9.62 upbm affinity estimate (log intensity, higher = more binding, comparable within an allelic series)"
same,binding signal,HOXD13 [11],"9.57 upbm affinity estimate (log intensity, higher = more binding, comparable within an allelic series)"
same,binding signal,HOXC9 [4],"9.52 upbm affinity estimate (log intensity, higher = more binding, comparable within an allelic series)"
same,binding signal,HOXD13 [12],"9.46 upbm affinity estimate (log intensity, higher = more binding, comparable within an allelic series)"
same,binding signal,HOXD13 [13],"9.73 upbm affinity estimate (log intensity, higher = more binding, comparable within an allelic series)"
same,binding signal,HOXC9 [6],"9.79 upbm affinity estimate (log intensity, higher = more binding, comparable within an allelic series)"
ACTAAATA,binding signal,HOXC9 [1],"11.6 upbm affinity estimate (log intensity, higher = more binding, comparable within an allelic series)"
same,binding signal,HOXC9 [3],"11.5 upbm affinity estimate (log intensity, higher = more binding, comparable within an allelic series)"
same,binding signal,HOXC9 [4],"11.6 upbm affinity estimate (log intensity, higher = more binding, comparable within an allelic series)"
